In PubChem BioAssay AID463173 (ICCB-Longwood Screening Facility, Harvard Medical School, 2010):
The campaign covered roughly 52,000 compounds. About 1,700 (3.3%) were called active. Many of the other results were omitted from the sample, so actives are more common in it than they were. Unmarked numbers belong to inactive results. Cut-off read from the data, not from the text of the source: active = survival mostly below about 52% (no sharp cut-off); inactive = mostly above about 56%.

test system: Wild type; test: growth inhibition of S. aureus wild type versus tarO mutant, primary screen, teichoic acid synthesis inhibitors, RN4220, OD600 (AID 463173); conditions: S. aureus RN4220 wild type/DeltatarO growth, OD600, 18 h, hits give low values, screened at 18.75 µg/mL (by protocol)

Row | Structure (SMILES) | survival
1 | Cc1ccc(OCc2nc3ccccc3n2CC(C)C)cc1 | -1% (active)
2 | O=C(Nc1ccc(F)c(Cl)c1)N1CCN(C(=O)c2nsc3ccccc23)CC1 | 70%
3 | CCc1ccc(C(=O)CC2(O)C(=O)N(CCc3ccccc3)c3ccc(Cl)cc32)cc1 (stereo not drawn) | 5% (active)
4 | COc1cc(NC(=O)CC(C)S(=O)(=O)c2cc3c4c(c2)CCN4C(=O)CC3)cc(OC)c1 (stereo not drawn) | 76%
5 | COC(=O)c1ccc2c(=O)n(CCCCCC(=O)N3CCN(c4ccc(OC)cc4)CC3)c(=O)[nH]c2c1 | 66%
6 | COc1ccc(-c2cc(C(F)(F)F)nc(SCCC(=O)N3CCN(C)CC3)n2)cc1 | 108%
7 | COc1ccccc1Cn1cc(C(=O)c2ccc(C)cc2)c(=O)c2cc(C)ccc21 | 121%
8 | CCc1ccccc1NC(=O)CN1C(=O)CCSc2ccc(S(=O)(=O)N3CCCC3)cc21 | 124%
9 | FC(F)(F)c1cc(-c2ccccc2)nc2cc(-c3ccccc3)nn12 | 75%
10 | COc1ccc(NC(=O)c2nnn(CC(=O)Nc3cc(C)cc(C)c3)c2N)c(OC)c1 | 139%
11 | O=C(COc1ccccc1)Nc1c(C(=O)N2CCN(c3ccc(F)cc3)CC2)oc2ccccc12 | 74%
12 | Cc1cccc(-c2nc(SCC(=O)NCC3CCCO3)c3c(=O)n(C)c(=O)n(C)c3n2)c1 (stereo not drawn) | 128%
13 | CC1=C(c2ccc(C)c(C)c2)S(=O)(=O)N=C1N1CCC(C(=O)N2CCC(C(N)=O)CC2)CC1 | -4% (active)
14 | CNS(=O)(=O)c1cn(CC(=O)Nc2ccc(C)cc2C)cc1S(=O)(=O)NC | 121%
15 | Cc1ccc(C(C)C)c(OCC(=O)Nc2ccc(-c3nc4ncccc4o3)cc2C)c1 | 69%
16 | CCc1ccc(CNc2ncnc3onc(-c4ccc(Cl)cc4)c23)cc1 | 48%
17 | COc1cc(C(=O)OCc2cc(=O)n3ccsc3n2)cc(OC)c1OC | -4% (active)
18 | CCC1CCCCN1C(=O)COc1ccc(F)cc1 (stereo not drawn) | 113%
19 | O=C1CC(c2ccc3c(c2)OCO3)CC2=C1C(c1ccncc1)Nc1ccccc1N2 (stereo not drawn) | 81%
20 | COc1ccc(C)cc1NC(=O)N(Cc1ccc(C)o1)C1CCN(C(C)=O)CC1 | 0% (active)
21 | O=C(c1ccc2c(c1)N(Cc1ccc(Cl)cc1)C(=O)c1ccccc1S2(=O)=O)N1CCc2ccccc21 | 147%
22 | COc1ccc(N2CCN(CC(O)COc3c(OC)cccc3OC)CC2)cc1 (stereo not drawn) | 81%
23 | COc1ccccc1CCNC(=O)C1CCN(c2nc3ccccc3nc2C(F)(F)F)CC1 | 121%
24 | CC(C)NC(=O)C1CCCN(c2ncnc3c2nc2n3CCCCC2)C1 (stereo not drawn) | 73%
25 | COc1cc(CNC(=O)c2cnc3c(-c4cccc(C)c4)c(C)nn3c2C)cc(OC)c1OC | 74%

Row | Structure (SMILES) | survival
26 | CCOc1ccc(NC(=O)CSc2nc(-c3cccc(Cl)c3)nc3c2Cc2c(CO)cnc(C)c2O3)cc1 | 84%
27 | COc1cc(NC(=O)CC2C(=O)N(c3cccc(C)c3)C(=O)N2Cc2cccs2)cc(OC)c1 (stereo not drawn) | 53%
28 | Cc1ccc(-c2nc3ccc(Cl)cn3c2Nc2ccc3c(c2)OCCO3)o1 | 88%
29 | CC(=O)Nc1ccc(S(=O)(=O)NC2=NCN(C(C)C)CN2)cc1 | 143%
30 | CCOC(=O)c1c(NC(=O)C2c3ccccc3Oc3ccccc32)sc2c1CCC(CC)C2 (stereo not drawn) | 65%
31 | CC(=O)Nc1ccc(NC(=O)c2c(C)nn(-c3ccccc3)c2-n2cccc2)cc1 | 80%
32 | COc1ccc(C2C(=O)N(C3CCC(C)CC3)CC(=O)N2CCC2=CCCCC2)cc1OC (stereo not drawn) | -3% (active)
33 | CCCCCn1c(NCc2ccc(OC)cc2)nc2ccccc21 | -2% (active)
34 | CCOc1ccc(NC(=O)CSc2ncc3c(n2)-c2cc(Cl)ccc2N(C)S3(=O)=O)cc1 | -3% (active)
35 | COc1ccc(CC(C)NS(=O)(=O)c2ccc3c(c2)CCN3S(C)(=O)=O)cc1OC (stereo not drawn) | 134%
36 | Cc1cccn2c(Nc3ccccc3)c(-c3cccs3)nc12 | 85%
37 | O=C(c1cc2c(Cl)nc3ccccc3c2s1)N1CCCCC1 | 58%
38 | Cc1ccc(C(C)C)c(OCCn2cc(C(=O)c3ccco3)c3ccccc32)c1 | 30%
39 | COc1ccc(-c2noc(CCC(=O)NCc3ccc(C)cc3)n2)cc1 | 94%
40 | Cc1ccc(NC(=O)C2(c3cccs3)CCOCC2)cc1Cl | 75%
41 | O=S(=O)(NCc1nc2cccnc2n1Cc1ccc(F)cc1)c1ccc(Cl)s1 | -6% (active)
42 | Cc1ccc(S(=O)(=O)c2nc(-c3ccc(Cl)cc3)oc2N2CCCCCC2)cc1 | 30%
43 | COCC(=O)Oc1c(Sc2ccc(C)cc2)c(C)nn1C(C)(C)C | 69%
44 | COCCN1C(=O)c2[nH]nc(-c3ccccc3O)c2C1c1ccc(OCc2ccccc2)c(OC)c1 (stereo not drawn) | 43%
45 | Cc1nn(CC(=O)NCc2ccc(N(C)C)cc2)c(=O)c2c(C)n(-c3ccc(Cl)cc3)nc12 | 95%
46 | CCN(CC)C(=O)Cn1cc(/C=C(\C#N)C(N)=O)c2ccccc21 | 124%
47 | O=C(Nc1cccc(Cl)c1)c1cc(-c2ccc3c(c2)OCCO3)on1 | 122%
48 | Cc1ccc(N2CC(NC(=O)CCCc3ccccc3)CC2=O)cc1 (stereo not drawn) | 53%
49 | O=C(Nc1ccc2nc3n(c(=O)c2c1)CCCCC3)C(=O)Nc1ccccc1F | 69%
50 | Cc1ccc(NC(=O)CN2C(=O)C(C)(C)c3cc(S(=O)(=O)N4CCCCC4)ccc32)c(Br)c1 | 63%

Row | Structure (SMILES) | survival
51 | CC1CCN(C(=O)Cn2cc(SCC(=O)NCc3ccc(F)cc3)c3ccccc32)CC1 | 89%
52 | COc1ccc(C)cc1NC(=O)CSc1nc2ccccc2nc1N1CCOCC1 | 72%
53 | COCCN1C(=O)c2[nH]nc(-c3cc(C)ccc3O)c2C1c1ccc(C(C)C)cc1 (stereo not drawn) | 11% (active)
54 | COCCNC(=O)c1ccc2c(=O)n(CCOC)c(SCC(=O)c3c[nH]c4ccccc34)nc2c1 | -1% (active)
55 | Cc1ccn2c(Nc3ccc4c(c3)OCCO4)c(-c3ccc(C)o3)nc2c1 | 75%
56 | O=C(Nc1cccc(C(F)(F)F)c1)C1CCN(S(=O)(=O)c2cccs2)CC1 | 92%
57 | Cc1cc(C)c(Cn2c3ccccc3c3cnn(CC(=O)NC4CCCCCC4)c(=O)c32)c(C)c1 | 127%
58 | COc1cccc(-c2ncnn2-c2sc3c(c2C#N)CCCCC3)c1OC | 72%
59 | COc1ccc(C(=O)N2c3ccc(C)cc3C(C)(c3ccccc3)CC2(C)C)cc1 (stereo not drawn) | 45%
60 | CN(C)c1ccc(C(CNS(=O)(=O)c2ccc(Br)cc2)N2CCCC2)cc1 (stereo not drawn) | 68%
61 | COc1ccc(OC)c(NC(=O)C2=C(C)C(=O)OC23CCCCCC3)c1 | 129%
62 | Cc1ccc(CN2CCCN(Cc3c(C)cc(C)cc3C)S2(=O)=O)cc1 | 63%
63 | CCc1ccccc1N(C)C(=O)c1cc2c(Cl)nc3ccc(C)cc3c2s1 | 0% (active)
64 | CC1CCc2onc(C(=O)N3CCN(c4ccccc4)CC3)c2C1 (stereo not drawn) | 121%
65 | COc1cccc(CNC(=O)C2CCN(c3ncccn3)CC2)c1 | 102%
66 | COc1cccc(C(=O)Nc2nc(-c3nnn(-c4cc(C)ccc4C)c3C)ns2)c1 | 72%
67 | Cc1cccc(CSc2nnc3[nH]c(=O)cc(-c4ccccc4)n23)c1 | 80%
68 | Cc1c(C(=O)NCc2ccccc2Cl)sc2nc[nH]c(=O)c12 | 82%
69 | CCc1ccc(NC(=O)Cn2c(=O)n(Cc3ccco3)c(=O)c3oc4ccccc4c32)cc1 | 87%
70 | O=C(CC1COc2ccccc2O1)NCc1ccccc1 (stereo not drawn) | 105%
71 | Cc1ccc(-c2nnc(SCc3ccccc3C)o2)cc1 | -4% (active)
72 | O=C(Oc1ccc(Cl)cc1)c1cc(-c2ccc3c(c2)OCCO3)on1 | 108%
73 | CCOCCCN(Cc1ccco1)C(=O)c1cc2c(=O)[nH]c3ccc(C)cc3c2s1 | 127%
74 | CCC(=O)N1CCc2cc(Br)cc(S(=O)(=O)N3CCCC(C(=O)Nc4ccc(C(C)C)cc4)C3)c21 (stereo not drawn) | 106%
75 | Cc1ccn2cc(CNC(=O)c3cccc(C(F)(F)F)c3)nc2c1 | 86%

Row | Structure (SMILES) | survival
76 | CCOC(=O)c1c(S(=O)(=O)N2CCCC(C(=O)Nc3ncccc3C)C2)c(C)n(C)c1C (stereo not drawn) | 71%
77 | CC1CCN(S(=O)(=O)c2ccc3nc(N4CCN(c5ccccc5)CC4)ccc3c2)CC1 | 77%
78 | CC1CCN(S(=O)(=O)c2ccc3c(ccn3CC(=O)NCc3ccccc3F)c2)CC1 | 53%
79 | Cc1cccc(-c2nc3ccccc3o2)c1 | 119%
80 | COc1ccccc1C(=O)Nc1ccccc1OCc1cc(=O)n2c(C)csc2n1 | 81%
81 | CCOC(=O)C1CCN(C(=O)Cn2ncc3c4ccccc4n(Cc4ccc(F)cc4)c3c2=O)CC1 | 80%
82 | N#CCNC(=O)c1sc2ccccc2c1Cl | 107%
83 | O=C(Nc1cccc2cccnc12)c1cccc2ccccc12 | 1% (active)
84 | Cc1ccc2c(=O)cc(C(=O)Nc3nc4ccc(Cl)cc4s3)oc2c1 | 65%
85 | CC(C)(C)OC(=O)N1CCC(c2c(C(=O)NCc3ccc4c(c3)OCO4)cnn2-c2ccccc2Cl)CC1 | 75%
86 | CCc1ccc(S(=O)(=O)Nc2ccc3oc(C)c(C(=O)OCCOC)c3c2)cc1 | 60%
87 | COc1cc(C2CC(=O)Nc3c2c(=O)[nH]c2ncnn32)ccc1O (stereo not drawn) | 77%
88 | CC(C)(C)c1ccc(S(=O)(=O)NCc2nc3cccnc3n2Cc2ccccc2Cl)cc1 | 14% (active)
89 | Cc1nc2ccccc2c(=O)n1CC(C)C | 106%
90 | CCN(CC)CCCNC(=O)CCCn1ncn2c(cc3occc32)c1=O | 85%
91 | O=S(=O)(Nc1cccc(-c2ccc(N3CCCCCC3)nn2)c1)c1ccc(F)cc1 | 55%
92 | Cc1cccc(Oc2coc3cc(OCC(=O)NC4CCCCC4)ccc3c2=O)c1 | 80%
93 | Cc1ccc2[nH]c3c(=O)n(CC(=O)N(C)Cc4ccccc4)ncc3c2c1 | -3% (active)
94 | O=C(c1ccc2c(c1)OCCO2)N(Cc1cccnc1)c1nc2c(Cl)cccc2s1 | 128%
95 | CCn1c(SCc2ccccc2)nnc1C1CCCCC1 | 106%
96 | C=Cc1ccc(Cn2c(=O)cc(C)c3c(C)nn(-c4ccccc4)c32)cc1 | -1% (active)
97 | CCNC(=O)C1CCN(c2nc3ccccc3nc2C(F)(F)F)CC1 | 148%
98 | CCSc1nc2ccc(C)cc2cc1C#N | 111%
